Assay results taken from PubChem BioAssay AID1159580 (chemical genetic matrix, 2015).
Several values for one entry are separate records, joined by “and”; a condition that tells them apart may be missing. Identical values can stand only once. Out of some 5,500 compounds screened, about 2,000 (36%) were called active. Inconclusive results (about 18%) are left out. No stated cut-off is given here; in the data, active means normalized growth mostly below about 0.91 (no sharp cut-off); inconclusive means no clear call, values can overlap the other calls; inactive means mostly above about 0.92. The list shows a part of the results.

Experiment: chemical genetic growth profiling, strain panel (AID 1159580);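 further: tested at 20 µM; growth read once vehicle control cultures reached saturation at 30 °C; 1 = growth at the plate median or of vehicle wells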
Conditions: S. cerevisiae deletion strains, growth OD

Measured: normalized growth

O=c1cc(-c2ccccc2)oc2c(O)c(O)ccc12
inactive: locus YAL021C, strain ccr4, stronger effect = lower value 0.913 | locus YAL026C, strain drs2, stronger effect = lower value 0.977 | locus YAL030W, strain snc1, stronger effect = lower value 0.99 | locus YBL061C, strain skt5, stronger effect = lower value 0.995 | locus YBR009C, strain hhf1, stronger effect = lower value 0.98 | locus YBR021W, strain FUR4, stronger effect = lower value 0.955 | locus YBR023C, strain chs3, stronger effect = lower value 0.997 | locus YBR171W, strain sec66, stronger effect = lower value 0.964 | locus YBR229C, strain ROT2, stronger effect = lower value 0.974 | locus YBR231C, strain swc5, stronger effect = lower value 0.98 | locus YBR279W, strain paf1, stronger effect = lower value 0.99 | locus YCL011C, strain gbp2, stronger effect = lower value 0.984 | locus YCL016C, strain dcc1, stronger effect = lower value 0.98 | locus YCL029C, strain bik1, stronger effect = lower value 0.956 | locus YCL061C, strain MRC1, stronger effect = lower value 0.981 | locus YCL069W, strain vba3, stronger effect = lower value 0.985 | locus YCR088W, strain abp1, stronger effect = lower value 0.991 | locus YDL005C, strain med2, stronger effect = lower value 0.991 | locus YDL035C, strain GPR1, stronger effect = lower value 0.863 | locus YDL040C, strain nat1, stronger effect = lower value 0.992 | locus YDL074C, strain BRE1, stronger effect = lower value 0.808 | locus YDL101C, strain DUN1, stronger effect = lower value 0.948 | locus YDL185W, strain tfp1, stronger effect = lower value 0.972 | locus YDR001C, strain nth1, stronger effect = lower value 0.995 | locus YDR069C, strain doa4, stronger effect = lower value 0.936 | locus YDR101C, strain arx1, stronger effect = lower value 0.973 | locus YDR150W, strain NUM1, stronger effect = lower value 0.984 | locus YDR159W, strain sac3, stronger effect = lower value 0.971 | locus YDR162C, strain NBP2, stronger effect = lower value 0.834 | locus YDR195W, strain ref2 1.03 | locus YDR297W, strain sur2, stronger effect = lower value 0.988 | locus YDR318W, strain mcm21, stronger effect = lower value 0.991 | locus YDR334W, strain swr1, stronger effect = lower value 0.942 | locus YDR335W, strain msn5, stronger effect = lower value 0.979 | locus YDR388W, stronger effect = lower value 0.989 | locus YDR392W, strain spt3, stronger effect = lower value 1 | locus YDR502C, strain sam2, stronger effect = lower value 0.96 | locus YEL003W, strain gim4, stronger effect = lower value 0.983 | locus YEL037C, strain rad23, stronger effect = lower value 0.986 | locus YEL061C, strain CIN8 (second series), stronger effect = lower value 0.99 | locus YEL061C, strain CIN8, stronger effect = lower value 0.978 | locus YER015W, strain faa2, stronger effect = lower value 0.99 | locus YER016W, strain bim1, stronger effect = lower value 0.983 | locus YER110C, stronger effect = lower value 0.962 | locus YER111C, strain swi4, stronger effect = lower value 0.983 | locus YER155C, strain BEM2 (second series), stronger effect = lower value 0.982 | locus YER155C, strain BEM2, stronger effect = lower value 1.02 | locus YER167W, strain BCK2, stronger effect = lower value 1 | locus YFR010W, strain ubp6, stronger effect = lower value 0.944 | locus YGL078C, strain dbp3, stronger effect = lower value 0.98 | locus YGL086W, strain mad1, stronger effect = lower value 0.932 | locus YGL167C, strain pmr1, stronger effect = lower value 0.988 | locus YGL173C, strain kem1, stronger effect = lower value 0.975 | locus YGL227W, strain vid30, stronger effect = lower value 1 | locus YGL240W, strain doc1, stronger effect = lower value 0.956 | locus YGL248W, strain PDE1, stronger effect = lower value 0.923 | locus YGL253W, strain hxk2, stronger effect = lower value 0.99 | locus YGR135W, strain pre9, stronger effect = lower value 0.947 | locus YGR252W, strain gcn5, stronger effect = lower value 0.802 | locus YHR013C, strain ard1, stronger effect = lower value 0.951 | locus YHR027C, strain rpn1, stronger effect = lower value 0.983 | locus YHR030C, strain SLT2, stronger effect = lower value 0.98 and 1.06 | locus YHR079C, strain IRE1 (second series), stronger effect = lower value 0.988 | locus YHR079C, strain IRE1, stronger effect = lower value 1.05 | locus YHR094C, strain hxt1, stronger effect = lower value 0.99 | locus YHR129C, strain ARP1, stronger effect = lower value 0.93 | locus YHR142W, strain chs7, stronger effect = lower value 0.973 | locus YHR200W, strain rpn10, stronger effect = lower value 0.958 | locus YIL066C, strain RNR3, stronger effect = lower value 0.873 | locus YIL073C, strain SPO22, stronger effect = lower value 0.702 | locus YIL125W, strain kgd1, stronger effect = lower value 0.97 | locus YIR030C, strain dcg1, stronger effect = lower value 0.997 | locus YJL092W, strain hpr5, stronger effect = lower value 0.994 | locus YJL095W, strain BCK1 (second series), stronger effect = lower value 0.996 | locus YJL115W, strain asf1, stronger effect = lower value 0.971 | locus YJL129C, strain trk1, stronger effect = lower value 0.912 | locus YJL134W, strain LCB3, stronger effect = lower value 0.986 | locus YJL154C, strain vps35, stronger effect = lower value 0.984 | locus YJL164C, strain tpk1, stronger effect = lower value 0.985 | locus YJL166W, strain qcr8, stronger effect = lower value 0.994 | locus YJL168C, strain set2, stronger effect = lower value 0.981 | locus YJL187C, strain SWE1, stronger effect = lower value 0.975 | locus YJR043C, strain POL32, stronger effect = lower value 0.921
0.733 (active) and 1.08 (inactive): locus YJL095W, strain BCK1, stronger effect = lower value
active: locus YDL192W, strain arf1, stronger effect = lower value 0.88 | locus YDR137W, strain rgp1, stronger effect = lower value 0.664 | locus YJL187C, strain SWE1 (second series), stronger effect = lower value 0.844
